Activity calls are given as the source filed them.
Key:
[1] = system: Plasmodium falciparum Sir2 (PF13_0152, Sir2A); assay: pfSir2 binders on small-molecule microarrays, primary screen, biochemical, small-molecule microarray, 635 nm fluorescence (AID 1098); settings: small-molecule microarray binding, fluorescence 635 nm; higher = more signal;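 further: score merges spot fluorescence intensity with its signal-to-noise ratio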
[2] = small-molecule microarray binders of probe aDKK1, primary screen, biochemical, biotinylated probe, 635/667 nm fluorescence (AID 1099); settings: higher = more signal;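 further: score merges 667nm spot fluorescence with signal to noise across triplicate slides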
[3] = small-molecule microarray binders of probe aCHRDL2, primary screen, biochemical, biotinylated probe, 635/667 nm fluorescence (AID 1100); settings: higher = more signal
[4] = splicing luciferase reporter signal modulators, primary screen, spliceosome inhibition project, cell-based, HEK293, splice +/- reporter (AID 1101); settings: luminescence, 24 h, higher = more signal, called active from +8 up or from −8 down;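 further: HEK293 cells carrying a splicing-competent luciferase reporter gene; test concentration not given here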
[5] = target: Fibroblast growth factor 10 (Homo sapiens) (UniProt O15520); assay: FGF10 binders on small-molecule microarrays, primary screen, biochemical, small-molecule microarray, 635 nm fluorescence (AID 1102); settings: FGF10 binding, fluorescence 635 nm, higher = more signal
[6] = system: glycogen synthase kinase-3 (GSK3A per assay name; protocol says GSK3B); assay: GSK3 binders on small-molecule microarrays, primary screen, biochemical, small-molecule microarray, 635 nm fluorescence, GSK3A (AID 1103); settings: small-molecule microarray binding, fluorescence 635 nm; higher = more signal; further: the record names both GSK3A and GSK3B
[7] = target: Epidermal growth factor receptor (Homo sapiens) (UniProt P00533); assay: EGFR binders on small-molecule microarrays, primary screen, biochemical, small-molecule microarray, 635 nm fluorescence (AID 1104); settings: EGFR binding, higher = more signal;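 further: score merges 667 nm emission intensity with spot signal to noise over triplicate slides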
[8] = target: Follistatin-related protein 3 (Homo sapiens) (UniProt O95633); assay: FSTL3 binders on small-molecule microarrays, primary screen, biochemical, small-molecule microarray, 635 nm fluorescence (AID 1105); settings: FSTL3 binding, higher = more signal;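 further: score merges emission near 667 nm and signal to noise per printed spot across three slides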
[9] = target: Dickkopf-related protein 1 (Homo sapiens) (UniProt O94907); assay: DKK1 binders on small-molecule microarrays, primary screen, biochemical, small-molecule microarray, 635 nm fluorescence scan (AID 1106); settings: DKK1 binding, higher = more signal;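 further: score merges emission near 667 nm with signal to noise over three replicate slides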
[10] = system: Inhibin beta A chain (activin A); assay: INHBA (activin A) binders on microarrays, primary screen, biochemical, small-molecule microarray, 635 nm fluorescence scan (AID 1107); settings: small-molecule microarray binding, higher = more signal;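 further: mouse activin A protein probed at 4.33 µg/mL on printed slides; score merges bound-protein fluorescence near 667 nm with spot signal-to-noise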
[11] = system: Human papillomavirus type 1a protein E7 (residues 44-93); assay: HPV1a E7 fragment binders on microarrays, primary screen, biochemical, small-molecule microarray, residues 44-93, 635 nm fluorescence (AID 1108); settings: small-molecule microarray binding, fluorescence 635 nm; higher = more signal;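 further: E7 fragment applied at 1 µg/mL in TBST for 1 h at 4 C; score combines spot fluorescence with its signal to noise ratio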
[12] = modulators of HCV replicon luciferase signal, primary screen, HCV replication inhibitor project, Huh7 cells, luciferase reporter (AID 1109); settings: 48 h, higher = more signal;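 further: huh7 hepatoma cells harbouring a luciferase neomycin HCV replicon reporter; luciferase luminescence as measure of HCV replicon replication; test concentration not given here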
[13] = target: Left-right determination factor 2 (Homo sapiens) (UniProt O00292); assay: LEFTY2 binders on small-molecule microarrays, primary screen, biochemical, small-molecule microarray, 635 nm fluorescence scan (AID 1110); settings: LEFTY2 binding, higher = more signal
[14] = target: Calmodulin-1 (Homo sapiens) (UniProt P0DP23); assay: CALM1 binders on microarrays, EGTA buffer, profiling panel, biochemical, small-molecule microarray, Cy5-labelled CALM1 (AID 1111); settings: Cy5-CALM1 binding fluorescence, higher = more signal;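 further: labelled calmodulin applied in Tris saline Tween buffer holding calcium plus EGTA and DTT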
[15] = target: Calmodulin-1 (Homo sapiens) (UniProt P0DP23); assay: calcium-bound CALM1 binders on microarrays, profiling panel, artefact control for SMM control-protein annotation, biochemical, small-molecule microarray, Cy5-labelled CALM1, plus calcium (AID 1112); settings: Cy5-CALM1 binding fluorescence, higher = more signal;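 further: score merges spot fluorescence with signal to noise from triplicate slides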
[16] = small-molecule microarray binders of probe aWnt5a, primary screen, biochemical, biotinylated probe, 635/667 nm fluorescence (AID 1113); settings: higher = more signal;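 further: score merges 667 nm fluorescence intensity with signal-to-noise per printed feature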
[17] = small-molecule microarray binders of probe aShh, primary screen, biochemical, biotinylated probe, 635/667 nm fluorescence (AID 1114); settings: higher = more signal;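 further: probe is biotin-labelled aShh protein from a stem cell growth factor screen; measures binding of labelled protein to compounds printed on the slide; score merges feature fluorescence at 667 nm with signal-to-noise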
[18] = small-molecule microarray binders of probe aNog, primary screen, biochemical, biotinylated probe, 635/667 nm fluorescence (AID 1115); settings: higher = more signal;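 further: probe is biotinylated aNog protein used at 0.15 µg/mL for 1 h at 4 C; z-score combines 667 nm fluorescence of each spot with its signal to noise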
[19] = target: Torsin-1A-interacting protein 1 (Homo sapiens) (UniProt Q5JTV8); assay: LAP1 binders from COS7 cell lysate, primary screen, small-molecule microarray, 635/667 nm fluorescence (AID 1116); settings: COS7-hLAP1 lysate binding, 635 nm fluorescence, higher = more signal
[20] = target: Alpha-bungarotoxin (Bungarus multicinctus) (UniProt P60615); assay: alpha-bungarotoxin binders on microarray, profiling panel, artefact control for SMM control protein annotation, biochemical, small-molecule microarray, Alexa647 label, 635/667 nm fluorescence (AID 1117); settings: alpha-BTX-A647 binding fluorescence, higher = more signal
Chain of Alpha-bungarotoxin (Bungarus multicinctus) (P60615 whole entry, looked up): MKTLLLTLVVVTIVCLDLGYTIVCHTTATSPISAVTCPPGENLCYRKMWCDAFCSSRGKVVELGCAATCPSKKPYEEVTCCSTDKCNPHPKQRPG

Chain of Epidermal growth factor receptor (Homo sapiens) (P00533 whole entry, looked up): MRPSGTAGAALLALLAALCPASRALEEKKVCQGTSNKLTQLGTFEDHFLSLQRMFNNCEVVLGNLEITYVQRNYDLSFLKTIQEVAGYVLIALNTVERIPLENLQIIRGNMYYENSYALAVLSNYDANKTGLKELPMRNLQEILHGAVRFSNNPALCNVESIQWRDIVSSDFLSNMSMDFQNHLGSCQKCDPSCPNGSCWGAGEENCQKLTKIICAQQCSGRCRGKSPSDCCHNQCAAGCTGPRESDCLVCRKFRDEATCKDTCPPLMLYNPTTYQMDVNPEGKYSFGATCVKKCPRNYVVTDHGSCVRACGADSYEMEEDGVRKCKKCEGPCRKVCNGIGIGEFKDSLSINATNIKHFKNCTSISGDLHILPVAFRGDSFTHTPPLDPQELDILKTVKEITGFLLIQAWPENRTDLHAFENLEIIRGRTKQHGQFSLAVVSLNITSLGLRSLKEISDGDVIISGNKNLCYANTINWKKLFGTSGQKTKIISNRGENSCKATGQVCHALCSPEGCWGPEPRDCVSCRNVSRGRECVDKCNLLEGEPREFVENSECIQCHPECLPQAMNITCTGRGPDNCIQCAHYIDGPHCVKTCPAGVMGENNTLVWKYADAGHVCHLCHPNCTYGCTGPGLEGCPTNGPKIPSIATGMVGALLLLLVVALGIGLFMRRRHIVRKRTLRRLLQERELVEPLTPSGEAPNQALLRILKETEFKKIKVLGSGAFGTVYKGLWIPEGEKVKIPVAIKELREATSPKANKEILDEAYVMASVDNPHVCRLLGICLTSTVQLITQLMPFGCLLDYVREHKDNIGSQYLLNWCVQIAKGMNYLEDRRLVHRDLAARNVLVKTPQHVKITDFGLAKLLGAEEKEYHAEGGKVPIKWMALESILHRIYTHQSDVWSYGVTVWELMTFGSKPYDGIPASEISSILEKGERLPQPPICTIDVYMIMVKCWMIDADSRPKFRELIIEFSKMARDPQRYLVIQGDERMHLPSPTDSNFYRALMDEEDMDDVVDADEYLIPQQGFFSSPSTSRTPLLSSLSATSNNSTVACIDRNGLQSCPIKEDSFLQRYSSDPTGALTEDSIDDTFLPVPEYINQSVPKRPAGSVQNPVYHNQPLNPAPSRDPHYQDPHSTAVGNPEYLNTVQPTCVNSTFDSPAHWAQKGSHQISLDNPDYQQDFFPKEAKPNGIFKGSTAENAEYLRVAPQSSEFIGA
Chain of Dickkopf-related protein 1 (Homo sapiens) (O94907 whole entry, looked up): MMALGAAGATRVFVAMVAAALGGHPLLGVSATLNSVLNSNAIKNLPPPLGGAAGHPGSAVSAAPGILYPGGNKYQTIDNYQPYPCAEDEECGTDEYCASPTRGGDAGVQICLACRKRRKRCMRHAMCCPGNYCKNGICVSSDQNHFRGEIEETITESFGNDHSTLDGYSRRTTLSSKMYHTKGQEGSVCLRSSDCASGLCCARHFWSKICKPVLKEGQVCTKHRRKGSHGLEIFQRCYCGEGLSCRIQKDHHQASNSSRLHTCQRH
Chain of Left-right determination factor 2 (Homo sapiens) (O00292 whole entry, looked up): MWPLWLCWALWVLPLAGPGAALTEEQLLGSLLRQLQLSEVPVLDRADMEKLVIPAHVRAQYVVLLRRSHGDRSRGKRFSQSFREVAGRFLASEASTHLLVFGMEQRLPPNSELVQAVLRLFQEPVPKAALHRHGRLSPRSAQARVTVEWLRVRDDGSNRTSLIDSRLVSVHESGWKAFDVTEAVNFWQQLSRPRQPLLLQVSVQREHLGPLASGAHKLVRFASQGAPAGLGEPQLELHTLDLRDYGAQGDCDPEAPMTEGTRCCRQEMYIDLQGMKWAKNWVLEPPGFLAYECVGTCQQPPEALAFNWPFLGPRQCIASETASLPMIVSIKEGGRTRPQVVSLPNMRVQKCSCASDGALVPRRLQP
Chain of Torsin-1A-interacting protein 1 (Homo sapiens) (Q5JTV8 whole entry, looked up): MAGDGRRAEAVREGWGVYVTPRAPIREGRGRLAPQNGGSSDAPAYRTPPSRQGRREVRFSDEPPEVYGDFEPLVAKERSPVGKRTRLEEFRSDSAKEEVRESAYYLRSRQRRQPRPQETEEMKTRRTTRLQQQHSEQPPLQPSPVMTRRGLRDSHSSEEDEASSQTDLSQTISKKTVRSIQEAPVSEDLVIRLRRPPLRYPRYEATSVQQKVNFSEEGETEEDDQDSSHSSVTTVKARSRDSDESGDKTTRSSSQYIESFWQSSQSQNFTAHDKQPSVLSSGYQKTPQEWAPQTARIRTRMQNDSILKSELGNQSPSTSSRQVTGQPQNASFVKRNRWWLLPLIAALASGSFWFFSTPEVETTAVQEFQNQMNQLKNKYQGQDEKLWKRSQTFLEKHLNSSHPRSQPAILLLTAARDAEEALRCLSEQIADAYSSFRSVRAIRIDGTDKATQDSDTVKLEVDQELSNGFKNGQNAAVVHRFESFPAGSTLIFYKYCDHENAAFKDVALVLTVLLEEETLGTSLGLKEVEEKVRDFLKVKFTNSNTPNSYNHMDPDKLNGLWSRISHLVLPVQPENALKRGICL
Chain of Fibroblast growth factor 10 (Homo sapiens) (O15520 whole entry, looked up): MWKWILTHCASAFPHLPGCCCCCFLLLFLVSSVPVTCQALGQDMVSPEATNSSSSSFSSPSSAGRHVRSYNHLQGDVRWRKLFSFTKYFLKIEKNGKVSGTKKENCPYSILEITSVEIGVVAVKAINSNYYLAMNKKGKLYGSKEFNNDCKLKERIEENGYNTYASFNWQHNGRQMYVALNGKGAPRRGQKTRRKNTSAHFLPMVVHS
Chain of Follistatin-related protein 3 (Homo sapiens) (O95633 whole entry, looked up): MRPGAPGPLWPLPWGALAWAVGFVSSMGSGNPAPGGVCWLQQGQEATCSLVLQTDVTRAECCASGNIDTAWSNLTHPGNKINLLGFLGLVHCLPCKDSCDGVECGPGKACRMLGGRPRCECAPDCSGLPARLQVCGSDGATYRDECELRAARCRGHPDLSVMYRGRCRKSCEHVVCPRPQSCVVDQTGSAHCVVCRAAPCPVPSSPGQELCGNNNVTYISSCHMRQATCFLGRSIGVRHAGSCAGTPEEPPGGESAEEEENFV

| SMILES | composite z-score [1] | composite z-score [2] | composite z-score [3] | z-score [4] | composite z-score [5] | composite z-score [6] | composite z-score [7] | composite z-score [8] | composite z-score [9] | composite z-score [10] | composite z-score [11] | z-score [12] | composite z-score [13] | composite z-score [14] | composite z-score [15] | composite z-score [16] | composite z-score [17] | composite z-score [18] | composite z-score [19] | composite z-score [20] |
| --- | --- | --- | --- | --- | --- | --- | --- | --- | --- | --- | --- | --- | --- | --- | --- | --- | --- | --- | --- | --- |
| CON=C[C@@H](C)[C@H](OCc1ccccc1)C(C)C | -0.187 | -0.152 | -0.225 | -0.829 (inactive) | 0.0578 | -0.594 | 0.327 | 0.122 | 0.312 | 0.216 | -0.933 | -0.131 | 0.418 | -0.442 | -0.418 | -0.0882 | -0.419 | -0.204 | 1.15 | -0.11 |
| CC(=O)OC[C@H]1O[C@@H](ON=C(C)CCN2CCCc3nc(C)c(C)cc32)[C@H](OC(C)=O)[C@@H](OC(C)=O)[C@@H]1OC(C)=O | 0.541 | -0.132 | -0.638 | -0.548 (inactive) | 1.03 | 1.29 | 0.804 | 1.26 | 0.855 | -0.263 | 1.38 | -1.14 | 0.737 | 0.113 | -0.743 | -0.117 | -0.167 | 0.0401 | 0.466 | 0.0927 |
| CON=C1[C@H]2CCn3c(=O)n(-c4ccccc4)c(=O)n3[C@H]2[C@H](O)[C@@H]2O[C@H]12 | 0.555 | -0.198 | -0.67 | -0.871 (inactive) | 0.556 | 0.81 | 0.599 | 0.488 | 0.332 | 0.141 | 0.548 | -2.1 | 0.661 | -0.345 | -0.536 | -0.0445 | -0.138 | -0.158 | -0.501 | 0.269 |
| COc1ccc(O[C@H]2C=C[C@@H](c3ccccc3)O[C@@H]2COC(=O)CCC(C)=NO[C@@H]2O[C@H](COC(C)=O)[C@@H](OC(C)=O)[C@H](OC(C)=O)[C@H]2OC(C)=O)cc1 | 0.538 | -0.397 | -0.374 | -0.315 (inactive) | 0.799 | 1.01 | 0.609 | 1.12 | 0.275 | -0.116 | 1.29 | -1.88 | 0.511 | -0.126 | -0.643 | -0.0944 | -0.206 | -0.53 | 0.38 | 0.731 |
| COC(=O)[C@H](C)NC(=O)CCC1CC(OC(=O)NCc2ccc3c(c2)OCO3)CC2(CCCC(COC(=O)NCC(c3ccccc3)c3ccccc3)O2)O1 (stereo not given in full) | 0.848 | -0.33 | -0.845 | -0.845 (inactive) | 1.33 | 0.653 | 0.651 | 1.2 | 0.766 | -0.473 | 1.42 | 0.327 | 0.739 | 0.869 | -0.663 | -0.0037 | -0.229 | -0.11 | 0.587 | 1.04 |
| O=c1n(Cc2cc3c(cc2Cl)OCO3)c(=O)n2n1CC[C@@H]1C(=NOC[C@@H](O)COCc3ccco3)[C@H]3O[C@H]3[C@@H](O)[C@@H]12 | 0.461 | -0.0876 | -0.454 | 0.115 (inactive) | 0.246 | 0.532 | 0.349 | 0.596 | 0.538 | 0.217 | 0.77 | -0.76 | 0.436 | -0.25 | -0.535 | -0.0556 | -0.0709 | -0.0544 | 0.469 | 0.423 |
| COc1ccc(O[C@H]2C=C[C@@H](c3ccccc3)O[C@@H]2COC(=O)CCC(C)=NOC(C)CN2CCCc3nc(C)c(C)cc32)cc1 (stereo not given in full) | 0.817 | -0.176 | -0.433 | 0.063 (inactive) | 0.753 | 1.03 | 0.517 | 0.889 | 0.524 | 0.465 | 1.31 | -1.81 | 0.646 | 0.0727 | -0.384 | -0.124 | 0.0278 | 0.109 | 0.4 | 0.463 |
| COC(=O)CC=C[C@@H](C)[C@@H](C=NOC[C@H]1O[C@H](c2ccccc2)C=C[C@@H]1Oc1ccc(OC)cc1)NS(=O)(=O)c1ccc(C)cc1 | -0.611 | 0.0033 | 0.674 | 0.00198 (inactive) | -0.858 | -1.78 | -0.873 | -1.2 | -0.462 | 0.797 | -1.1 | -0.787 | -0.233 | -1.07 | -0.467 | -0.147 | -0.112 | -0.181 | -0.306 | -0.183 |
| CCOC(=O)[C@H](CC(C)C)NC(=O)CCC1CC(OC(=O)NCCc2ccc(F)cc2)CC2(CCCC(COC(=O)NCC3CCCCC3)O2)O1 (stereo not given in full) | 0.0149 | -0.227 | -0.283 | -0.152 (inactive) | 0.953 | 0.293 | 0.432 | 0.8 | 0.479 | -0.174 | 0.723 | -1.11 | 0.351 | 0.255 | -0.622 | -0.19 | -0.0362 | -0.45 | 0.627 | 0.596 |
| CCOC(=O)[C@H](Cc1ccccc1)NC(=O)OC1CC(CCC2CC(CC)=NO2)OC2(CCCC(COC(=O)NCCC(C)C)O2)C1 (stereo not given in full) | 0.328 | -0.246 | -0.264 | 0.667 (inactive) | 0.848 | 0.207 | 0.0954 | -0.127 | 0.0585 | -0.415 | 0.836 | -1.39 | 0.0791 | 0.426 | 0.0002 | 0.0292 | -0.195 | 0.152 | 0.309 | 0.426 |
| COc1cccc([C@@H]2Oc3ccc(OC)cc3C(=O)[C@H]2O)c1 | -0.117 | -0.172 | -0.705 | -2.47 (inactive) | 0.606 | 0.184 | 0.469 | 0.525 | 0.527 | 0.0204 | 0.0299 | 2.25 | 0.386 | 0.111 | -0.397 | -0.157 | -0.0211 | -0.519 | -0.0655 | 1.11 |

— PubChem BioAssay
